# Laboratory results as given in publication PMC7862700, “An all-to-all approach to the identification of sequence-specific readers for epigenetic DNA modifications on cytosine”.
# Key:
# Test in all cases: DAPPL (digital affinity profiling via proximity ligation, sequencing); 10 mM Tris-HCl pH 7.5, 50 mM NaCl, 1 mM DTT, 4% glycerol, room temperature, 30 min; GST-TFs on glutathione beads, 16-mer random dsDNA library, 0.1% formaldehyde crosslink after washing; high values mean tight binding
# FEV = target: T1, FEV (Homo sapiens, UniProt Q99581 1-238); conditions: protein: recombinant; tags: N-terminal GST; dsDNA, one strand shown
# T1 sequence: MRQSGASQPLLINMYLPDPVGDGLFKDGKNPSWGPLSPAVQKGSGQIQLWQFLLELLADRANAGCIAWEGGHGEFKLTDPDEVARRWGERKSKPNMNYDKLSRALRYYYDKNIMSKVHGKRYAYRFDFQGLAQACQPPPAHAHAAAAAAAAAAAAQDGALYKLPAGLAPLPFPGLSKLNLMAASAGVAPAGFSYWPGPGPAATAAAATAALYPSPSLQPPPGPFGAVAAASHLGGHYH
# Method in brief: (§1)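 Pools of DNA-barcoded human transcription factors, expressed in yeast as GST fusions on glutathione beads and combined with a tag-only sample, were incubated with 200 nmole of a 16-mer random double-stranded DNA library. Incubation took 30 min at room temperature in Tris/NaCl/DTT/glycerol buffer and was followed by washing, 0.1% formaldehyde crosslinking, proximity ligation (BsaI/T4 ligase, 1 h, 37 °C), PCR amplification and sequencing on an Illumina NextSeq500. Binding signal is the ratio of a hexamer's read frequency for a factor to its frequency for the tag-only sample.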
# ETV5 = ETV5 (Homo sapiens, UniProt P41161 1-510); conditions: protein: recombinant; tags: N-terminal GST; dsDNA, one strand shown
# Sequence of ETV5 (P41161 whole entry): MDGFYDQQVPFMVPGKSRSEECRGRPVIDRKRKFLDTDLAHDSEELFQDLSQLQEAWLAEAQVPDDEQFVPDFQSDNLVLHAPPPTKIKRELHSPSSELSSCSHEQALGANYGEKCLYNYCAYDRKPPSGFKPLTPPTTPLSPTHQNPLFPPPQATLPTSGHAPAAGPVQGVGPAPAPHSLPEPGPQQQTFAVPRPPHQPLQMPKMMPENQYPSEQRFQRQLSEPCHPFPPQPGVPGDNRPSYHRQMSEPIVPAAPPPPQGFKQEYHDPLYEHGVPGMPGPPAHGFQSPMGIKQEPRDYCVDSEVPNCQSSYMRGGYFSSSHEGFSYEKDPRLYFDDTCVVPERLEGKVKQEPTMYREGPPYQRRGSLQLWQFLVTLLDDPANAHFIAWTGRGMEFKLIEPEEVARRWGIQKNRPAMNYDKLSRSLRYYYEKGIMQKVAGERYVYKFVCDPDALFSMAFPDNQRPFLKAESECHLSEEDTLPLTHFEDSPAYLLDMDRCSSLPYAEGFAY
# Method in brief: as §1
# HSF1 = HSF1 (Homo sapiens, UniProt Q00613 1-529); conditions: protein: recombinant; tags: N-terminal GST; chain copies: 3; dsDNA, one strand shown
# Sequence of HSF1 (Q00613 whole entry): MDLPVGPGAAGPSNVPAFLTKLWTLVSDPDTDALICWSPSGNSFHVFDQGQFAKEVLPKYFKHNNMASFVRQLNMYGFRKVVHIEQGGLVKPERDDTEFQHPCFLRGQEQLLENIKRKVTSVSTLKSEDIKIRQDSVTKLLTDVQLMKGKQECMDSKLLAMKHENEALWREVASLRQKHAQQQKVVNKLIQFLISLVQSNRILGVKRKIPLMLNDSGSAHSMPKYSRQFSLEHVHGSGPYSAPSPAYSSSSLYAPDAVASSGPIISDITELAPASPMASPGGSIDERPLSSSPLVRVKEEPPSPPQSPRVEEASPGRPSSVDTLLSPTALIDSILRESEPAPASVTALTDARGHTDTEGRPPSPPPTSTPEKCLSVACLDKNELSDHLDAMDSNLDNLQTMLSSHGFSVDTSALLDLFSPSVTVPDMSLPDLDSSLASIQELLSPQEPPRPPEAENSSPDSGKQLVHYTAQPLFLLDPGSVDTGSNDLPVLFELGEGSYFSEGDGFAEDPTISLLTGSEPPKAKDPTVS
# Method in brief: as §1
# SPIC = target: T2, SPIC (Homo sapiens, UniProt Q8N5J4 1-248); conditions: protein: recombinant; tags: N-terminal GST; dsDNA, one strand shown
# T2 sequence: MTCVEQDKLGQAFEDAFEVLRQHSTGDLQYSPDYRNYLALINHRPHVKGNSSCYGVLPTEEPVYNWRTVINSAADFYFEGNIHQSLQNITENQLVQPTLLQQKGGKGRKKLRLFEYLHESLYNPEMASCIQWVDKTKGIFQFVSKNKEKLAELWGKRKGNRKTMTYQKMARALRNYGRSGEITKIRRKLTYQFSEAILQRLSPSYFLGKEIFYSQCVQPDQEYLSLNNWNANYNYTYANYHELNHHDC
# Method in brief: as §1
# ELF4 = ELF4 (Homo sapiens, UniProt Q99607 1-663); conditions: protein: recombinant; tags: N-terminal GST; dsDNA, one strand shown
# Sequence of ELF4 (Q99607 whole entry): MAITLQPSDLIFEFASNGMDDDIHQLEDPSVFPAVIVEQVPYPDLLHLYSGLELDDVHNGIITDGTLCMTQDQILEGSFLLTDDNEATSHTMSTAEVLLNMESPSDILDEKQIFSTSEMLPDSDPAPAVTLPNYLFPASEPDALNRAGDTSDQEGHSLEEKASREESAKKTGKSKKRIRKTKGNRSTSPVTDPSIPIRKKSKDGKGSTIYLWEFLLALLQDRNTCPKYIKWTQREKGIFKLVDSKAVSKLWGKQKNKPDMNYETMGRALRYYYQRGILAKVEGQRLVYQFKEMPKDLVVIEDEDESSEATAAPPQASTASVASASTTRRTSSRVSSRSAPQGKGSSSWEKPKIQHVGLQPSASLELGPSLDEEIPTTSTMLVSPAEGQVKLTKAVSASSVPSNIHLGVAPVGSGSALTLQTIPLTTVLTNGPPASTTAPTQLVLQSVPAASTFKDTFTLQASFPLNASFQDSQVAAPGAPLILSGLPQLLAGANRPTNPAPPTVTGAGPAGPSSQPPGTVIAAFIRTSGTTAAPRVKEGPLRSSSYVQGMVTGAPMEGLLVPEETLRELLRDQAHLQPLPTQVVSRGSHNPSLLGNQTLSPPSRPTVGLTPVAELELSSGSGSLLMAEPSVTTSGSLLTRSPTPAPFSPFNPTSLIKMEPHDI
# Method in brief: as §1
# ELK4 = target: T3, ELK4 (Homo sapiens, UniProt P28324-2 1-405); conditions: protein: recombinant; tags: N-terminal GST; dsDNA, one strand shown
# T3 sequence: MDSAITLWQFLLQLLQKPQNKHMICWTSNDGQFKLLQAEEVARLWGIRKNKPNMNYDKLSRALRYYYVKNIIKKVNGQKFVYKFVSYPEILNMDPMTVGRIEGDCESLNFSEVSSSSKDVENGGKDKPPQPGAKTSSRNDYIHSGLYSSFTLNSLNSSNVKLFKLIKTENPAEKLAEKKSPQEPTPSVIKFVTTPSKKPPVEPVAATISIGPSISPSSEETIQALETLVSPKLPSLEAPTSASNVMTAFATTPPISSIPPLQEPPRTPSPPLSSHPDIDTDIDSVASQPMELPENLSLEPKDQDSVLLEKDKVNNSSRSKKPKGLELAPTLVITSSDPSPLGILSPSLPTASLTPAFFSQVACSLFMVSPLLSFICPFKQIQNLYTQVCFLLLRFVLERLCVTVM
# Method in brief: as §1
# ETV2 = target: T4, ETV2 (Homo sapiens, UniProt O00321 1-342); conditions: protein: recombinant; tags: N-terminal GST; dsDNA, one strand shown
# T4 sequence: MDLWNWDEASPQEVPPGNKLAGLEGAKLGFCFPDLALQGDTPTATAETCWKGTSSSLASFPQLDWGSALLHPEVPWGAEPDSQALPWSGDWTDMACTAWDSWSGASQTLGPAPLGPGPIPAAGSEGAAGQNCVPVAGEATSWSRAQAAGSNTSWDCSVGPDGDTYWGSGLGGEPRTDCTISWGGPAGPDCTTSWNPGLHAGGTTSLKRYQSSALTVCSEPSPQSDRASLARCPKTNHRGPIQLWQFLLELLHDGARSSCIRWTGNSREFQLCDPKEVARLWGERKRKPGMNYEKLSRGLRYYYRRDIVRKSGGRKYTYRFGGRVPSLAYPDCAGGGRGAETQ
# Method in brief: as §1
# ELF3 = target: T5, ELF3 (Homo sapiens, UniProt P78545 1-371); conditions: protein: recombinant; tags: N-terminal GST; dsDNA, one strand shown
# T5 sequence: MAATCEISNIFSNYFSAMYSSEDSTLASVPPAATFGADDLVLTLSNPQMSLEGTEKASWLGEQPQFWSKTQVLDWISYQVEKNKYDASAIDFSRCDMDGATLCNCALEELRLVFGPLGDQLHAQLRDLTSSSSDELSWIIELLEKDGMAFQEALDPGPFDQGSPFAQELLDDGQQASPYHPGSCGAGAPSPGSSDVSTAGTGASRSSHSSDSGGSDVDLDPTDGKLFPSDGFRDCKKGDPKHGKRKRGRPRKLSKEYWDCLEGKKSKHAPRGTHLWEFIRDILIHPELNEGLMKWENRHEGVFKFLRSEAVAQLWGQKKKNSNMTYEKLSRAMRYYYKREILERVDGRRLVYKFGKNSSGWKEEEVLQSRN
# Method in brief: as §1
# CRX = CRX (Homo sapiens, UniProt O43186 1-299); conditions: protein: recombinant; tags: N-terminal GST; dsDNA, one strand shown
# Sequence of CRX (O43186 whole entry): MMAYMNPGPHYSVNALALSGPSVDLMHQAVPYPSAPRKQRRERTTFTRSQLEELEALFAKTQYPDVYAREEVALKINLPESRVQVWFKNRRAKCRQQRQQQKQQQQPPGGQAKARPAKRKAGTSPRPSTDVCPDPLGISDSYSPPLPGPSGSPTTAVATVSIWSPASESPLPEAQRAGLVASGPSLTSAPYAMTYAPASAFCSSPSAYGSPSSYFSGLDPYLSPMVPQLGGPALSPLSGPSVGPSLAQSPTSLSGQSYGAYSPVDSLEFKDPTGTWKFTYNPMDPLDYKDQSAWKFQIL
# Method in brief: as §1
# ETV1 = ETV1 (Homo sapiens, UniProt P50549 1-477); conditions: protein: recombinant; tags: N-terminal GST; dsDNA, one strand shown
# Sequence of ETV1 (P50549 whole entry): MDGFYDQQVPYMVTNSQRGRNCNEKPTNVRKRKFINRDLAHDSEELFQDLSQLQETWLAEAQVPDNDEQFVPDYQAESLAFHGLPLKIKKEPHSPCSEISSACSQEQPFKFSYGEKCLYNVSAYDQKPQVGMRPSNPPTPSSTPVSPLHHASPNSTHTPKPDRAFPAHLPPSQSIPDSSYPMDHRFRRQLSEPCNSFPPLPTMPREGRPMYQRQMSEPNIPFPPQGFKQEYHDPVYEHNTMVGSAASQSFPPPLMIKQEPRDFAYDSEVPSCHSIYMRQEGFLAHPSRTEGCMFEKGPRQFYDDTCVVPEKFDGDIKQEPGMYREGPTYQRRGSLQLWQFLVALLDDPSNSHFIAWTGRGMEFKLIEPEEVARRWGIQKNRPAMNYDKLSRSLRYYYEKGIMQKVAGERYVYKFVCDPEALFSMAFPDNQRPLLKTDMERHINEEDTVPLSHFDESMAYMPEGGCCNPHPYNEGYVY
# Method in brief: as §1
sequence,measurement,setting,value
AATTGC,binding signal,FEV,"1.39 fold enrichment (6-mer frequency, TF over GST control)"
same,binding signal,ETV5,"1.43 fold enrichment (6-mer frequency, TF over GST control)"
same,binding signal,HSF1,"1.24 fold enrichment (6-mer frequency, TF over GST control)"
same,binding signal,SPIC,"1.2 fold enrichment (6-mer frequency, TF over GST control)"
same,binding signal,ELF4,"1.36 fold enrichment (6-mer frequency, TF over GST control)"
same,binding signal,ELK4,"1.29 fold enrichment (6-mer frequency, TF over GST control)"
same,binding signal,ETV2,"1.44 fold enrichment (6-mer frequency, TF over GST control)"
same,binding signal,ELF3,"1.5 fold enrichment (6-mer frequency, TF over GST control)"
same,binding signal,CRX,"1.17 fold enrichment (6-mer frequency, TF over GST control)"
same,binding signal,ETV1,"1.35 fold enrichment (6-mer frequency, TF over GST control)"
